# Measurements from PubChem BioAssay AID2283162 (EPA ToxCast).
# Records with an inconclusive call do not appear. Calls of active or inactive are those of the source. The calls were made as follows: active = hit-call score of the fitted dose curve at least 0.9, where 1 is the maximum; inconclusive = response in the unintended direction; inactive = score below 0.9.
# Biological target: human Insulin-like Growth Factor 1 Receptor (IGF1R), IGF1R (gene 3480) (UniProt P08069)
# Assay: NVS_ENZ_hIGF1R: NovaScreen (NVS) Enzymatic Assay for human Insulin-like Growth Factor 1 Receptor (IGF1R)
# Experimental: NVS_ENZ_hIGF1R is a biochemical, single-readout assay that uses extracted gene-proteins in a cell-free assay. Measurements were taken 1 hour after chemical dosing in a 384-well plate.NVS_ENZ_hIGF1R is one of one assay component(s) measured or calculated from the NVS_ENZ_hIGF1R assay. It is designed to make measurements of enzyme activity, a form of enzyme reporter, as detected with fluorescence intensity signals by Fluorescence and electrophoretic mobility shift technology.Data from the assay component NVS_ENZ_hIGF1R was analyzed into 1 assay endpoint. This assay endpoint, NVS_ENZ_hIGF1R, was analyzed in the positive analysis fitting direction relative to DMSO as the negative control and baseline of activity. Using a type of enzyme reporter, loss-of-signal activity can be used to understand changes in the enzymatic activity as they relate to the gene IGF1R. Furthermore, this assay endpoint can be referred to as a primary readout, because this assay has produced multiple assay endpoints where this one serves a enzymatic activity function. To generalize the intended target to other relatable targets, this assay endpoint is annotated to the kinase intended target family, where the subfamily is receptor tyrosine kinase.
# Binding assays used specific radioligands (tritiated, iodinated) with non-radioactive competitive displacement ligands in agonist or antagonist protocols (as indicated) and various reference compounds and inhibitors to titrate specific binding to receptors and transporters. Most enzyme assays (CYPs, kinases, phosphatases, proteases, HDACs) used recombinant protein and specific substrates (fluorescence mostly, some colorimetric and radioactive) and inhibitors, followed by a biochemical separation of substrate and product. All assays for the biochemical HTS were initially run in duplicate at a single concentration (10 uM for CYP450 assays and 25 uM for all others). Assay-chemical combinations meeting a pre-defined threshold (e.g., 30% inhibition and other criteria defined below) were then run in singleton concentration-response format with maximum concentration of 20 uM for CYPs and 50 uM for all others. Each assay was run with positive and negative controls, and concurrent controls on every plate. The follow-up (secondary) screen tested active chemical-pairs in concentration series, as well as a few additional assays not tested in the primary screen, some selected negative inactives, and several cases re-run in the concentration series for confirmatory purposes.
# Chain of human Insulin-like Growth Factor 1 Receptor (IGF1R), IGF1R (gene 3480) (P08069 whole entry, looked up): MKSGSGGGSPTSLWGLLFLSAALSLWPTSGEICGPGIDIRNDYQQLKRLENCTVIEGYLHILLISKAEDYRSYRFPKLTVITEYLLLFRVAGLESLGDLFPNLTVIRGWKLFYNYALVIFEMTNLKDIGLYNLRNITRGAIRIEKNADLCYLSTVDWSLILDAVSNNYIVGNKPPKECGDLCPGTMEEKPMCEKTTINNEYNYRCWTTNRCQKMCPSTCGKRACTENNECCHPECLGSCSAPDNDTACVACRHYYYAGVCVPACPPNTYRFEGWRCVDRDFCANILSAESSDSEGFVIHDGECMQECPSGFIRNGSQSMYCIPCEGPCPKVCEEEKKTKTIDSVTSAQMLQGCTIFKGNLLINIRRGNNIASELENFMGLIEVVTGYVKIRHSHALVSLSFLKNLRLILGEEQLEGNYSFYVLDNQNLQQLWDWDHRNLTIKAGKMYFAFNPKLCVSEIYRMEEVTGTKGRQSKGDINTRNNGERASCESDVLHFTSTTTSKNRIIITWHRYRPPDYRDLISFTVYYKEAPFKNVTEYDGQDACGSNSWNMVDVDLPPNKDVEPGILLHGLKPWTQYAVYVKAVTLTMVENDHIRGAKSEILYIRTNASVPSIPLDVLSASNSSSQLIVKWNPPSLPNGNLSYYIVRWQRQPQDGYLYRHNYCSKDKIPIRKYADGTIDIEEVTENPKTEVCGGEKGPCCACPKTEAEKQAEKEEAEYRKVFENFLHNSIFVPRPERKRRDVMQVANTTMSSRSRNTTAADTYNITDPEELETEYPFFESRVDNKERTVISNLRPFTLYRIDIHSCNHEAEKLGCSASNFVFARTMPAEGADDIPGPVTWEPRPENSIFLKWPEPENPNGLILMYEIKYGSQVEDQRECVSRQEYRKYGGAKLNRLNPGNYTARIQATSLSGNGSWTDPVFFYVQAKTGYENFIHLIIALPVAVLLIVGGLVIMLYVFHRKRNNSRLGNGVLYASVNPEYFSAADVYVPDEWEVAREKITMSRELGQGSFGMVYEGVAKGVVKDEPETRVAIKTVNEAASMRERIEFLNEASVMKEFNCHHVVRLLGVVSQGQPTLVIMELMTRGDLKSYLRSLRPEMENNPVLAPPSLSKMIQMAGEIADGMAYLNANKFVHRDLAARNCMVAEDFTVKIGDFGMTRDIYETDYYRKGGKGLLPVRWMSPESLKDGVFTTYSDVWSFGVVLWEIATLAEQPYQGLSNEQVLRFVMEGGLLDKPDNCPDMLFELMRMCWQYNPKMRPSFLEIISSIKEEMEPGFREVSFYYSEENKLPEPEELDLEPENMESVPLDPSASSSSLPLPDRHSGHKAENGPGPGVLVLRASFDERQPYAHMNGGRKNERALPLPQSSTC
SMILES,outcome,AC50
CN(C)C(=O)NC1(c2ccccc2)CCN(CCC[C@]2(c3ccc(Cl)c(Cl)c3)CCCN(C(=O)c3ccccc3)C2)CC1,inactive,–
c1ccc(C(O[C@@H]2CCCN(CCc3ccc4c(c3)OCO4)C2)c2ccccc2)cc1,inactive,–
CCCCc1ccc2c(n1)[C@@H](c1ccc(OC)cc1C[C@H](C)C(=O)O)[C@H](C(=O)O)[C@H]2c1ccc2c(c1)OCO2,inactive,–
CC(C)c1cccc(C(C)C)c1NC(=O)NS(=O)(=O)c1cc(C(C)(C)O)co1,inactive,–
O=C(O)CC(O)(CC(=O)O)C(=O)O,–,5.18 µM (active)
COc1cc(C(=O)NC2CCN(C)CC2)ccc1Nc1ncc2c(n1)N(C1CCCC1)CC(F)(F)C(=O)N2C,–,23.2 µM (active)
CCCCCCCC/C=C\CCCCCCCC(=O)OC[C@@H](O)[C@H]1OC[C@H](O)[C@H]1O,inactive,–
